Results taken from PubChem BioAssay.
Calls of active or inactive are those of the source.

Columns and labels:
[1] = optical density shifts of acrAB sulA E. coli – strain DRC41, OD650, 48 h, E. coli filamentation inducer project, primary screen (AID 1152); details: higher = more signal, called active from +8 up or from −8 down;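 also: E. coli MC1000 strain DRC41 lacking acrAB efflux pump and sulA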
[2] = probe aLefty1 binding on compound microarray – biochemical, small-molecule microarray, 635/667 nm fluorescence, primary screen (AID 1153); details: higher = more signal;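 also: score merges spot fluorescence with signal-to-noise ratio from the scanned slide images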
[3] = plasmodial surface anion channel blockers, osmotic lysis – cell-based, P. falciparum Indochina, OD700, 1 h, primary screen (AID 1154); details: P. falciparum Indochina infected RBC osmotic lysis, higher = more signal, called active from +8 up or from −8 down
[4] = plasmodial surface anion channel blockers, osmotic lysis – cell-based, P. falciparum Indochina, OD700, 2 h, primary screen (AID 1155);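 also: lysis reports solute entry through the parasite surface anion channel PSAC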; details: P. falciparum Indochina infected erythrocytes, higher = more signal, called active from +8 up or from −8 down
[5] = changes in parasitized red cell lysis, either direction – P. falciparum Indochina, OD700, 3 h, PSAC antagonist project, primary screen (AID 1156); details: P. falciparum-infected erythrocytes, osmotic lysis, higher = more signal, called active from +8 up or from −8 down
[6] = plasmodial surface anion channel blockers, osmotic lysis – cell-based, P. falciparum Indochina, OD700, 18 h, primary screen (AID 1157); details: P. falciparum Indochina infected erythrocytes, osmotic lysis OD700, 18 h; higher = more signal, called active from +8 up or from −8 down
[7] = S6 kinase pathway phospho-S6 level changes – cell-based, A549, cytoblot, luminescence, serum-stimulated, primary screen (AID 1158); details: 5 h, higher = more signal;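 also: serum-stimulated A549 lung adenocarcinoma cells; signal is phosphorylated S6 detected by cytoblot immunostaining with HRP secondary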
[8] = biological target: NADPH oxidase 2 (Homo sapiens) (UniProt P04839); test: compounds shifting NOX2 Amplex Red fluorescence – cell-based, HEK293-NOX2, PMA-stimulated, NOX inhibitor project, primary screen (AID 1159); details: 45 min, higher = more signal, called active from +8 up or from −8 down; also: test concentration not given here
Sequence of NADPH oxidase 2 (Homo sapiens) (P04839 whole entry, looked up): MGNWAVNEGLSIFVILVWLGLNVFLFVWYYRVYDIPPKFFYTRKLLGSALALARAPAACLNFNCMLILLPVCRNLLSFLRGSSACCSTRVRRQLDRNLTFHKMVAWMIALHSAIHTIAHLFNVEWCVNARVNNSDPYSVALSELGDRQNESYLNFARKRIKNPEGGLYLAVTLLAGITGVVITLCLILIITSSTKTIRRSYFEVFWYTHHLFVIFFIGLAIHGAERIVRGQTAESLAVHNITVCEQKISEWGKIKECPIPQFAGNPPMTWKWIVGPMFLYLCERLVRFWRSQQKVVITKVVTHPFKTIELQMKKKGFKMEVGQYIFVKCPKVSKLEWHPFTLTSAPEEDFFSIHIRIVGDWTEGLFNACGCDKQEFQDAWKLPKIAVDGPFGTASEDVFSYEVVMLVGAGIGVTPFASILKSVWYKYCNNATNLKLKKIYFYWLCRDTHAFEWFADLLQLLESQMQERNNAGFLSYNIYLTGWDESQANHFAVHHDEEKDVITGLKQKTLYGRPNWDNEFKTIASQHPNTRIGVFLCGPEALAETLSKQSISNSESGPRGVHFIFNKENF

[9] = biological target: NADPH oxidase 4 (Homo sapiens) (UniProt Q9NPH5); test: compounds shifting NOX4 Amplex Red fluorescence – cell-based, HEK293-NOX4, tetracycline-induced, NOX inhibitor project, primary screen (AID 1160); details: HEK293-NOX4, Amplex Red H2O2 fluorescence, 45 min; higher = more signal, called active from +8 up or from −8 down
Sequence of NADPH oxidase 4 (Homo sapiens) (Q9NPH5 whole entry, looked up): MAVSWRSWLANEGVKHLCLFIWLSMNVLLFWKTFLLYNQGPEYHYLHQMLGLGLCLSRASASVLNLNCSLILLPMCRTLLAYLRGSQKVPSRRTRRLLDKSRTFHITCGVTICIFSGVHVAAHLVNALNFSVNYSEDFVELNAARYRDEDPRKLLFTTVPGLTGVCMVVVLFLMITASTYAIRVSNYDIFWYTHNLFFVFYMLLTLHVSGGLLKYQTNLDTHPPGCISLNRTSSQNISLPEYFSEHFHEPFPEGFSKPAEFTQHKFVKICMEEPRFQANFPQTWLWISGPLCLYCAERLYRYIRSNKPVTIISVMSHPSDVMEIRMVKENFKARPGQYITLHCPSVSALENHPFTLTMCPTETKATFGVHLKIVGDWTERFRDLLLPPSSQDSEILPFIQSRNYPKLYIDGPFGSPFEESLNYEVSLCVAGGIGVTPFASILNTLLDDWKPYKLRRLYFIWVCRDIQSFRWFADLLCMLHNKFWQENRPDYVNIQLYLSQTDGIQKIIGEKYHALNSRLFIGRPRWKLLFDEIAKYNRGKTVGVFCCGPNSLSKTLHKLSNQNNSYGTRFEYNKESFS

[10] = biological target: NADPH oxidase 5 (Homo sapiens) (UniProt Q96PH1); test: compounds shifting NOX5 Amplex Red fluorescence – cell-based, HEK293-NOX5, NOX inhibitor project, primary screen (AID 1161); details: HEK293-NOX5, ionomycin, 45 min, higher = more signal
Sequence of NADPH oxidase 5 (Homo sapiens) (Q96PH1 whole entry, looked up): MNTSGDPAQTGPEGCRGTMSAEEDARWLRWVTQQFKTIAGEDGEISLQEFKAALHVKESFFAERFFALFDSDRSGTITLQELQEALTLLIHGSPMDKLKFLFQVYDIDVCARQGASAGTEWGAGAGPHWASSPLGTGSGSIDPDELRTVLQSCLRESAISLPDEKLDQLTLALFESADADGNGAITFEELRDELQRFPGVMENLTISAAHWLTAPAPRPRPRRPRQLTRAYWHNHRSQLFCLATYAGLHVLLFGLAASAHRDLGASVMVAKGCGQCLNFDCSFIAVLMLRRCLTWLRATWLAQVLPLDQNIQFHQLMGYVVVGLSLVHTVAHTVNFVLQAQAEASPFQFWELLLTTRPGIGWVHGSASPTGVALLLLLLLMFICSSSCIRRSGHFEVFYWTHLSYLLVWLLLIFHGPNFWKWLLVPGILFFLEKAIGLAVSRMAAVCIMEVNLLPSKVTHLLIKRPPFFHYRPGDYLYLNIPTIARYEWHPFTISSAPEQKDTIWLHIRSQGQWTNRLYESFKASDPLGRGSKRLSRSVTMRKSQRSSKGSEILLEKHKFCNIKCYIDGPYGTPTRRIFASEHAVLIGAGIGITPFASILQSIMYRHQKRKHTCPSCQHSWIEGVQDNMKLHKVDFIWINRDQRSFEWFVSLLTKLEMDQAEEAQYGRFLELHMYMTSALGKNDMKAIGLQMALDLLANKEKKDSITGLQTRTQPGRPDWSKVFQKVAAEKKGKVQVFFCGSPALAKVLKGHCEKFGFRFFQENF

Compound | z-score [1] | composite z-score [2] | z-score [3] | z-score [4] | z-score [5] | z-score [6] | z-score [7] | z-score [8] | z-score [9] | z-score [10]
COC(=O)c1ccc(C(O)C2C=CC3C(=O)N(c4ccccc4)C(=O)C3N2Nc2ccc(C#N)cc2)o1 (stereo not given) | -0.855 (inactive) | 0.117 | 6.87 (inactive) | 1.66 (inactive) | 1.36 (inactive) | 0.975 (inactive) | -0.757 | -0.499 (inactive) | -4.57 (inactive) | -2.23
C=CCC(OC(C)=O)[C@@H]1[C@@H](N(Cc2cccc3ccccc23)C(=O)c2ccc(C)cc2)c2cc(OCCCO)ccc2N1C(=O)Cc1ccc(OC)cc1 (stereo not given in full) | 2.7 (inactive) | -0.0482 | 0.786 (inactive) | -0.438 (inactive) | -0.632 (inactive) | -0.669 (inactive) | 1.95 | -0.993 (inactive) | 0.727 (inactive) | 0.687
CC(C)NC(=O)[C@@H]1c2ccccc2C(=O)N(Cc2ccccc2Cl)[C@H]1c1ccc(CO)cc1 | 1.09 (inactive) | 0.509 | 2.67 (inactive) | 1.05 (inactive) | 0.796 (inactive) | 0.183 (inactive) | -0.469 | -0.444 (inactive) | 0.715 (inactive) | 0.376
CCCCC=C[C@@H](NC(=O)c1cccs1)c1ccccc1 | -1.05 (inactive) | 0.762 | 4.38 (inactive) | 0.669 (inactive) | 0.66 (inactive) | 1.38 (inactive) | 0.221 | -0.99 (inactive) | -0.568 (inactive) | 1.18
Cc1ccc(S[C@]2(C(=O)NCCN3CCOCC3)CC(=O)N(Cc3cc(C(F)(F)F)cc(C(F)(F)F)c3)[C@@H]2c2ccc(CO)cc2I)cc1 | 0.288 (inactive) | 0.0742 | 2.66 (inactive) | -0.599 (inactive) | -1.61 (inactive) | -1.68 (inactive) | 0.704 | 2.05 (inactive) | -0.995 (inactive) | 3.01
COCCOC(=O)N1C(=O)[C@@]2(c3cc(C#CCCO)ccc31)[C@H](C(=O)NC[C@H](O)c1ccccc1)[C@H]1C(=O)O[C@H](c3ccccc3)[C@H](c3ccccc3)N1[C@@H]2c1ccc(O)cc1 | 1.53 (inactive) | 0.0509 | 1.35 (inactive) | 0.706 (inactive) | -0.365 (inactive) | 0.435 (inactive) | 0.391 | 0.745 (inactive) | 0.698 (inactive) | 1.21
CO[C@H]1O[C@H](CO)[C@@H](OC(=O)Nc2ccc(Oc3ccccc3)cc2)[C@H](OC(=O)Nc2ccccc2)[C@H]1OC(=O)Nc1ccccc1 | 0.415 (inactive) | 0.407 | 3.14 (inactive) | 1.09 (inactive) | 1.4 (inactive) | 0.766 (inactive) | 0.696 | -0.909 (inactive) | -3.18 (inactive) | -0.854
O=C1O[C@H](c2ccccc2)[C@H](c2ccccc2)N2[C@H]1[C@@H](C(=O)O)[C@]1(C(=O)Nc3ccc(C#CC4=CCCCC4)cc31)[C@H]2c1ccc(OCCO)cc1 | -0.915 (inactive) | 0.167 | 0.381 (inactive) | -0.97 (inactive) | -9.89 (active) | -0.969 (inactive) | 0.333 | 1.19 (inactive) | -0.768 (inactive) | 1.37
CC(C)(C)N1CC=CC23O[C@@H]4/C=C\CCCOC(=O)C4[C@H]2C(=O)N(CCO)[C@@H]3C1=O (stereo not given in full) | 0.583 (inactive) | -0.552 | 0.806 (inactive) | 1.01 (inactive) | 0.17 (inactive) | 0.603 (inactive) | -0.495 | 1.58 (inactive) | 0.0377 (inactive) | 2.17
CN(C)CCCCNC(=O)[C@H]1C[C@H]2C(=O)N[C@@H](Cc3ccccc3)C(=O)N2[C@H]1c1ccc(O)cc1 | 1.22 (inactive) | 0.0161 | -0.0717 (inactive) | -0.63 (inactive) | 0.347 (inactive) | -0.512 (inactive) | 0.403 | -1.35 (inactive) | -1.66 (inactive) | -3.92
